Laboratory results published in the supplement of paper PMC4206467.

Tested on: Perkinsus marinus PRA240
Assay: ATP content (proliferation) relative to DMSO control; higher = more parasite growth (less inhibition)
Details: 20 µM; 4 days
Method: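 Perkinsus marinus PRA240 trophozoites (2-5x10^6 cells/ml, 100 µl, 96-well) were exposed once to MMV Malaria Box compounds at 20 µM (0.1% DMSO) in triplicate. ATP content (ATPlite bioluminescence) was read at day 4 post-exposure and normalised to DMSO + cells control wells (100% activity). Compounds were identified by joining plate and well to the Malaria Box list.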

Row | Structure (SMILES) | ATP content [%]
1 | COc1cccc(O)c1CN1CCC2(CCCN(Cc3ccc(F)cc3)C2)C1 (stereo not drawn) | 70.7
2 | CCOc1ccc(-n2cc(-c3ccccc3)c3c(SCc4cc(C)ccc4C)ncnc32)cc1 | 171
3 | CC1CCN(Cc2c(O)ccc3cc(-c4nc5ccccc5s4)c(=O)oc23)CC1 | 124
4 | COc1ccc(OC)c(C2C3=C(CC(C)(C)CC3=O)N(c3ccc(Cl)c(Cl)c3)C3=C2C(=O)CC(C)(C)C3)c1 | 161
5 | O=C(NC1CCN(Cc2ccccc2)CC1)c1cc(-c2ccncc2)nc2ccc(Cl)cc12 | 172
6 | O=C(Nc1ccccc1O)c1ccc(Oc2cccc(C(=O)Nc3ccccc3O)c2)cc1 | 30.4
7 | O=C(Nc1ccc(N2CCCCC2)c(Cl)c1)c1ccc(Br)o1 | 33.7
8 | Cc1ccc(C)c(Cn2c(N3CCC(C(=O)NCc4cccs4)CC3)nc3ccccc32)c1 | 154
9 | COc1cc2c3cc1Oc1c(OC)c(OC)cc4c1C(Cc1ccc(O)c(c1)Oc1ccc(cc1)CC3N(C)CC2)N(C)CC4 (stereo not drawn) | 144
10 | COc1ccc(CNC(=O)c2cc3c(=O)n4ccccc4nc3n(CCc3ccccc3)c2=N)cc1 | 107
11 | Cc1ccnc(NC(c2cccc(OCc3ccccc3)c2)c2ccc3cccnc3c2O)c1 (stereo not drawn) | 57.2
12 | CCOc1ccccc1NC(=O)CN1CCN(C(=O)c2ccco2)CC1 | 66.6
13 | CCOc1c(Br)cc(C2C(C(=O)OC)=CN(C)C=C2C(=O)OC)cc1OC | 123
14 | COc1cc(C(=O)ON=C(N)Cc2cccc3ccccc23)cc(OC)c1OC | 87.4
15 | COc1ccc(N2CCN(C(CNC(=O)C3CCCCC3)c3ccc4c(c3)OCO4)CC2)cc1 (stereo not drawn) | 114
16 | COc1ccc2c(c1OC)C(=O)N1c3ccccc3N=C(c3ccc(C)cc3)CC21 (stereo not drawn) | 155
17 | CC1CC2=C(CC1CNCCCN(C)C)C(C)(C)CCC2 (stereo not drawn) | 119
18 | Cc1cccc(N2C(=O)C3C(C2=O)C2(c4ccccc4)C(=O)C3(c3ccccc3)C(c3ccc4c(c3)OCO4)=C2c2ccc3c(c2)OCO3)c1 (stereo not drawn) | 110
